# Measurements from article PMC5540273 (PLoS ONE, 2017).
# Assays:
# Details in all cases: concentration: 1 μM, replicates: in singlicate; n = 1
# STK36 = tested on: STK36
# STK39 = tested on: STK39
# SYK = tested on: SYK
# SgK110 = tested on: SgK110
# TAK1 = tested on: T1, TAK1
# T1 construct: gene MAP3K7
# TAOK1 = tested on: TAOK1
# TAOK2 = tested on: TAOK2
# TAOK3 = tested on: TAOK3
# TBK1 = tested on: TBK1
# TEC = tested on: TEC
# TESK1 = tested on: TESK1
# TGFBR1 = tested on: TGFBR1
# TGFBR2 = tested on: TGFBR2
# TIE1 = tested on: TIE1
# TIE2 = tested on: T2, TIE2
# T2 construct: gene TEK
# TLK1 = tested on: TLK1
# TLK2 = tested on: TLK2
# TNIK = tested on: TNIK
# TNK1 = tested on: TNK1
# TNK2 = tested on: TNK2
# 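Also: KINOMEscan kinase panel screen.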
Structure (SMILES),%Inh (STK36),%Inh (STK39),%Inh (SYK),%Inh (SgK110),%Inh (TAK1),%Inh (TAOK1),%Inh (TAOK2),%Inh (TAOK3),%Inh (TBK1),%Inh (TEC),%Inh (TESK1),%Inh (TGFBR1),%Inh (TGFBR2),%Inh (TIE1),%Inh (TIE2),%Inh (TLK1),%Inh (TLK2),%Inh (TNIK),%Inh (TNK1),%Inh (TNK2)
CN1CCN(CCCNc2nccc(-c3c(-c4ccc(F)cc4)nn4cc(C(F)(F)F)ccc34)n2)CC1 [GW621581],97.6%,3%,10%,0%,0%,4%,0%,8%,0%,0%,10%,72%,44%,16%,9%,2%,0%,24%,0%,0%
Nc1ncc(-c2cccnc2)c2scc(-c3ccc4c(c3)CCN4C(=O)Cc3ccccc3)c12 [GSK683281],87%,4%,34%,1%,7%,0%,4%,0%,14%,17%,33%,0%,0%,92.5%,57%,0%,0%,55%,19%,59%
Nc1ncnc2c1nc(-c1ccccc1)n2-c1ccccc1 [SKF-97293],7%,0%,6%,0%,35%,38%,6%,25%,24%,8%,19%,9%,4%,9%,11%,0%,19%,0%,8%,0%
COc1cc2c(cc1OCCN1CCNCC1)ncc1c3ccc(C#N)cc3[nH]c21,6%,33%,0%,0%,95.1%,0%,4%,2%,81%,0%,2%,20%,0%,1%,5%,25%,0%,76%,4%,0%
Cn1cc(-c2ccc3c(c2)CCN3C(=O)Cc2cccc(Cl)c2)c2c(N)ncnc21 [GSK2606590],0%,9%,38%,0%,42%,0%,0%,0%,27%,4%,52%,0%,0%,92.3%,45%,0%,0%,7%,11%,0%
CN(C)S(=O)(=O)c1cc(-c2ccc3nccc(-c4cccc(S(N)(=O)=O)c4)c3c2)cnc1N [GSK1669921],0%,0%,0%,0%,0%,18%,0%,7%,2%,12%,0%,0%,0%,26%,0%,0%,0%,13%,42%,9%
Cc1ccc(S(=O)(=O)Nc2ccc(Nc3nccc(Nc4cccc5[nH]ncc45)n3)cc2)cc1 [GSK581271],0%,1%,31%,0%,0%,0%,0%,0%,9%,9%,13%,20%,91.2%,9%,0%,0%,0%,0%,0%,27%
Cc1cccc(NC(=O)Nc2ccc(Oc3ncnc4ccn(C)c34)cc2)c1,0%,0%,0%,0%,0%,0%,20%,0%,6%,0%,0%,0%,0%,59%,2%,0%,0%,8%,0%,5%
O=C(Nc1n[nH]c2cc(-c3ccoc3)ccc12)C1CC1 [SB-738481],13%,1%,2%,0%,2%,65%,27%,15%,15%,0%,0%,0%,0%,0%,5%,7%,0%,42%,0%,0%
O=C(Nc1cccc(-c2nn3ncccc3c2-c2ccnc(Nc3ccccc3)n2)c1)c1c(F)cccc1F [GSK198271],100%,0%,37%,0%,0%,90%,93.2%,97.3%,0%,95.4%,24%,0%,0%,45%,25%,22%,0%,32%,97.4%,51%
COCCOCCOc1cc2ncc3c4ccc(C#N)cc4[nH]c3c2cc1OC,22%,0%,5%,0%,88%,0%,12%,0%,89%,0%,18%,0%,0%,0%,0%,0%,0%,87%,0%,9%
COc1cc(Nc2nccc(N3CCC(NC(=O)c4cc5ccccc5s4)C3)n2)cc(OC)c1OC (stereo not shown) [GSK1379760],32%,0%,52%,0%,12%,0%,0%,0%,3%,10%,9%,0%,0%,35%,0%,8%,18%,0%,0%,15%
CCCCc1nn2ncccc2c1-c1ccnc(Nc2ccc(N3CCN(C)CC3)cc2)n1 [GW684941],91.4%,33%,0%,10%,4%,37%,47%,42%,11%,0%,39%,80%,91%,93.6%,80%,0%,0%,25%,86%,62%
Nc1n[nH]c2cnc(-c3ccccc3)cc12 [SB-642124],0%,0%,0%,50%,0%,51%,9%,7%,1%,68%,22%,27%,58%,100%,0%,25%,0%,39%,0%,38%
COc1ccc(CNC(=O)NC2CCN(c3ccnc(Nc4ccc(F)cc4)n3)CC2)cc1 [GSK1379788],0%,0%,21%,0%,0%,0%,0%,0%,2%,0%,2%,18%,0%,0%,0%,0%,0%,0%,9%,2%
CCn1c(-c2nonc2N)nc2c(C#CC(C)(C)O)ncc(OCCCCN)c21.O=C(O)C(F)(F)F.O=C(O)C(F)(F)F [GSK507274],0%,11%,4%,0%,0%,40%,8%,0%,31%,0%,57%,0%,0%,5%,44%,0%,0%,0%,0%,11%
CN(C)Cc1ccc(-c2ccc3c(Nc4ccc(Oc5ccccn5)cc4)ccnc3c2)o1 [GW567148],0%,0%,0%,0%,23%,0%,0%,0%,7%,49%,0%,0%,0%,19%,0%,0%,0%,20%,29%,40%
NCCCC(NC(=O)c1cc(Br)c(-c2ccnc3[nH]ccc23)s1)c1ccccc1.O=C(O)C(F)(F)F.O=C(O)C(F)(F)F (stereo not shown) [GSK1287544],0%,0%,0%,58%,0%,34%,0%,0%,0%,0%,16%,0%,0%,73%,15%,0%,0%,3%,0%,0%
Cl.Cl.NCC(C(=O)Nc1cc(Br)c(-c2ccnc3[nH]ccc23)s1)c1ccccc1 (stereo not shown) [GSK1269851],0%,44%,7%,0%,0%,0%,0%,0%,7%,11%,0%,0%,0%,51%,6%,0%,0%,11%,6%,12%
Cc1ccc(C(=O)N2CC[C@@H](O)C2)cc1-n1c(C)cc(OCc2ccc(F)cc2F)c(Br)c1=O,0%,0%,7%,0%,0%,31%,57%,0%,1%,0%,0%,16%,0%,0%,20%,13%,0%,0%,0%,0%
